# Screen size: about 5,500 compounds; about 2,000 (36%) were called active. Inconclusive results (about 18%) are left out. Some of the results follow. Unmarked numbers belong to inactive results. Rule as the data show it: active = normalized growth mostly below about 0.91 (no sharp cut-off); inconclusive = no clear call, values can overlap the other calls; inactive = mostly above about 0.92.
# Assay: chemical genetic growth profiling, strain panel (AID 1159580);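 also: tested at 20 µM; growth read once vehicle control cultures reached saturation at 30 °C; 1 = growth at the plate median or of vehicle wells; lower values mean less growth of the strain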
# Details: growth OD
smiles,measurement,setting,value
Cc1cc(NC(=O)C2=C(O)c3ccccc3S(=O)(=O)N2C)no1,normalized growth,"S. cerevisiae deletion strains, locus YJR066W, strain TOR1, active compounds read low",0.893
same,normalized growth,"S. cerevisiae deletion strains, locus YKL009W, strain mrt4, active compounds read low",0.928
same,normalized growth,"S. cerevisiae deletion strains, locus YKL068W, active compounds read low",0.924 (active)
same,normalized growth,"S. cerevisiae deletion strains, locus YKL085W, strain MDH1 (second series), active compounds read low",0.906 (active)
same,normalized growth,"S. cerevisiae deletion strains, locus YKL085W, strain MDH1, active compounds read low",0.906 (active)
same,normalized growth,"S. cerevisiae deletion strains, locus YKL160W, strain elf1, active compounds read low",0.996
same,normalized growth,"S. cerevisiae deletion strains, locus YKL190W, strain CNB1, active compounds read low",0.976
same,normalized growth,"S. cerevisiae deletion strains, locus YKR001C, strain vps1, active compounds read low",0.973
same,normalized growth,"S. cerevisiae deletion strains, locus YKR026C, strain gcn3, active compounds read low",0.956
same,normalized growth,"S. cerevisiae deletion strains, locus YKR091W, strain srl3, active compounds read low",0.95
same,normalized growth,"S. cerevisiae deletion strains, locus YLL001W, strain dnm1, active compounds read low",0.992
same,normalized growth,"S. cerevisiae deletion strains, locus YLL026W, active compounds read low",0.968
same,normalized growth,"S. cerevisiae deletion strains, locus YLL041C, strain sdh2, active compounds read low",0.96
same,normalized growth,"S. cerevisiae deletion strains, locus YLR027C, strain aat2, active compounds read low",0.975
same,normalized growth,"S. cerevisiae deletion strains, locus YLR039C, strain RIC1, active compounds read low",0.96
same,normalized growth,"S. cerevisiae deletion strains, locus YLR058C, strain SHM2, active compounds read low",0.984
same,normalized growth,"S. cerevisiae deletion strains, locus YLR102C, strain apc9, active compounds read low",0.95
same,normalized growth,"S. cerevisiae deletion strains, locus YLR113W, strain HOG1, active compounds read low",0.929
same,normalized growth,"S. cerevisiae deletion strains, locus YLR221C, strain rsa3, active compounds read low",0.968
same,normalized growth,"S. cerevisiae deletion strains, locus YLR258W, strain gsy2, active compounds read low",0.971
same,normalized growth,"S. cerevisiae deletion strains, locus YLR262C, strain YPT6 (second series), active compounds read low",0.999
same,normalized growth,"S. cerevisiae deletion strains, locus YLR262C, strain YPT6, active compounds read low",0.977
same,normalized growth,"S. cerevisiae deletion strains, locus YLR268W, strain sec22, active compounds read low",0.969
same,normalized growth,"S. cerevisiae deletion strains, locus YLR320W, strain mms22, active compounds read low",0.955
same,normalized growth,"S. cerevisiae deletion strains, locus YLR330W, strain CHS5, active compounds read low",0.962
same,normalized growth,"S. cerevisiae deletion strains, locus YLR342W, strain FKS1 (second series), active compounds read low",1.01
same,normalized growth,"S. cerevisiae deletion strains, locus YLR342W, strain FKS1, active compounds read low",0.975
same,normalized growth,"S. cerevisiae deletion strains, locus YLR357W, strain rsc2, active compounds read low",0.994
same,normalized growth,"S. cerevisiae deletion strains, locus YLR370C, strain arc18, active compounds read low",0.98
same,normalized growth,"S. cerevisiae deletion strains, locus YLR371W, strain rom2, active compounds read low",0.967
same,normalized growth,"S. cerevisiae deletion strains, locus YLR384C, strain iki3, active compounds read low",0.954
same,normalized growth,"S. cerevisiae deletion strains, locus YLR418C, strain cdc73, active compounds read low",0.951
same,normalized growth,"S. cerevisiae deletion strains, locus YML016C, strain PPZ1, active compounds read low",0.987
same,normalized growth,"S. cerevisiae deletion strains, locus YML032C, strain rad52, active compounds read low",0.985
same,normalized growth,"S. cerevisiae deletion strains, locus YML120C, strain ndi1, active compounds read low",0.947
same,normalized growth,"S. cerevisiae deletion strains, locus YML124C, strain tub3, active compounds read low",0.954
same,normalized growth,"S. cerevisiae deletion strains, locus YMR058W, strain fet3, active compounds read low",0.976
same,normalized growth,"S. cerevisiae deletion strains, locus YMR078C, strain ctf18, active compounds read low",0.924
same,normalized growth,"S. cerevisiae deletion strains, locus YMR125W, strain sto1, active compounds read low",0.955
same,normalized growth,"S. cerevisiae deletion strains, locus YMR129W, active compounds read low",0.956
same,normalized growth,"S. cerevisiae deletion strains, locus YMR205C, strain PFK2, active compounds read low",0.989
same,normalized growth,"S. cerevisiae deletion strains, locus YMR223W, strain ubp8, active compounds read low",0.944
same,normalized growth,"S. cerevisiae deletion strains, locus YMR231W, strain pep5, active compounds read low",0.967
same,normalized growth,"S. cerevisiae deletion strains, locus YMR307W, strain GAS1, active compounds read low",0.961
same,normalized growth,"S. cerevisiae deletion strains, locus YNL067W, strain RPL9B, active compounds read low",1.01
same,normalized growth,"S. cerevisiae deletion strains, locus YNL071W, strain lat1, active compounds read low",0.976
same,normalized growth,"S. cerevisiae deletion strains, locus YNL183C, strain NPR1, active compounds read low",0.879
same,normalized growth,"S. cerevisiae deletion strains, locus YNL209W, strain ssb2, active compounds read low",0.96
same,normalized growth,"S. cerevisiae deletion strains, locus YNL233W, strain BNI4, active compounds read low",1.04
same,normalized growth,"S. cerevisiae deletion strains, locus YNL248C, strain rpa49, active compounds read low",0.973
same,normalized growth,"S. cerevisiae deletion strains, locus YNL250W, strain rad50, active compounds read low",0.908
same,normalized growth,"S. cerevisiae deletion strains, locus YNL271C, strain bni1, active compounds read low",0.923
same,normalized growth,"S. cerevisiae deletion strains, locus YNL298W, strain CLA4, active compounds read low",0.923
same,normalized growth,"S. cerevisiae deletion strains, locus YNL307C, strain MCK1, active compounds read low",0.947
same,normalized growth,"S. cerevisiae deletion strains, locus YNL322C, strain KRE1 (second series), active compounds read low",0.953
same,normalized growth,"S. cerevisiae deletion strains, locus YNL322C, strain KRE1, active compounds read low",0.978
same,normalized growth,"S. cerevisiae deletion strains, locus YNR049C, strain mso1, active compounds read low",0.967
same,normalized growth,"S. cerevisiae deletion strains, locus YNR052C, strain pop2, active compounds read low",0.955
same,normalized growth,"S. cerevisiae deletion strains, locus YOL006C, strain TOP1, active compounds read low",1.03
same,normalized growth,"S. cerevisiae deletion strains, locus YOL012C, strain htz1",1.14
same,normalized growth,"S. cerevisiae deletion strains, locus YOL147C, strain pex11, active compounds read low",0.942
same,normalized growth,"S. cerevisiae deletion strains, locus YOR001W, strain rrp6, active compounds read low",0.997
same,normalized growth,"S. cerevisiae deletion strains, locus YOR061W, strain CKA2, active compounds read low",0.992
same,normalized growth,"S. cerevisiae deletion strains, locus YOR069W, strain VPS5, active compounds read low",0.972
same,normalized growth,"S. cerevisiae deletion strains, locus YOR070C, strain gyp1, active compounds read low",0.971
same,normalized growth,"S. cerevisiae deletion strains, locus YOR080W, strain dia2, active compounds read low",0.974
same,normalized growth,"S. cerevisiae deletion strains, locus YOR083W, strain WHI5, active compounds read low",0.964
same,normalized growth,"S. cerevisiae deletion strains, locus YOR106W, strain vam3, active compounds read low",0.996
same,normalized growth,"S. cerevisiae deletion strains, locus YOR136W, strain idh2, active compounds read low",0.978
same,normalized growth,"S. cerevisiae deletion strains, locus YOR144C, strain elg1, active compounds read low",0.956
same,normalized growth,"S. cerevisiae deletion strains, locus YOR184W, strain ser1, active compounds read low",0.945
same,normalized growth,"S. cerevisiae deletion strains, locus YOR231W, strain MKK1, active compounds read low",0.993
same,normalized growth,"S. cerevisiae deletion strains, locus YOR265W, strain rbl2, active compounds read low",0.966
same,normalized growth,"S. cerevisiae deletion strains, locus YOR270C, strain vph1, active compounds read low",0.969
same,normalized growth,"S. cerevisiae deletion strains, locus YOR290C, strain snf2, active compounds read low",0.977
same,normalized growth,"S. cerevisiae deletion strains, locus YOR316C, strain cot1, active compounds read low",0.94
same,normalized growth,"S. cerevisiae deletion strains, locus YPL051W, strain arl3, active compounds read low",0.989
same,normalized growth,"S. cerevisiae deletion strains, locus YPL078C, strain atp4, active compounds read low",0.981
same,normalized growth,"S. cerevisiae deletion strains, locus YPL106C, strain sse1, active compounds read low",0.954
same,normalized growth,"S. cerevisiae deletion strains, locus YPL240C, strain hsp82, active compounds read low",0.973
same,normalized growth,"S. cerevisiae deletion strains, locus YPL256C, strain CLN2, active compounds read low",0.905
same,normalized growth,"S. cerevisiae deletion strains, locus YPR119W, strain clb2, active compounds read low",0.945
same,normalized growth,"S. cerevisiae deletion strains, locus YPR141C, strain kar3, active compounds read low",0.919
same,normalized growth,"S. cerevisiae deletion strains, locus YPR163C, strain tif3, active compounds read low",0.931
same,normalized growth,"S. cerevisiae deletion strains, locus YPR167C, strain met16, active compounds read low",0.943
same,normalized growth,"S. cerevisiae deletion strains, strain wtn01, active compounds read low",0.961
same,normalized growth,"S. cerevisiae strains, strain wild type, active compounds read low",0.983
